# Molecular target: Torsin-1A (Homo sapiens) (UniProt O14656)
# Test: torsin A binders from cell lysate, primary screen, small-molecule microarray, wild-type, 635/667 nm (AID 1149)
# Details: COS7 hTOR1A-WT lysate, 635 nm fluorescence, higher = more signal
# Chain of Torsin-1A (Homo sapiens) (O14656 whole entry, looked up): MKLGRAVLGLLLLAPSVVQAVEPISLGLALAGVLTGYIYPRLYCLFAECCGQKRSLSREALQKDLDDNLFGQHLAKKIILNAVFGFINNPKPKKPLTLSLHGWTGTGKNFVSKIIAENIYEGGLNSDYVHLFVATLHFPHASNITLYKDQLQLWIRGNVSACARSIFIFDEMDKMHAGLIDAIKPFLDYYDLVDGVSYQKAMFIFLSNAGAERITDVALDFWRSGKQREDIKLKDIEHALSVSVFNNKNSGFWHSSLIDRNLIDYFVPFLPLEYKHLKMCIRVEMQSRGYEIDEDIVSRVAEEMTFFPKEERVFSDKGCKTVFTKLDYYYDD
row,SMILES,composite z-score
1,[N-]=[N+]=NCc1ccccc1[C@H]1OC(c2ccc(OCCCO)cc2)=N[C@@]1(Cc1ccccc1)C(=O)N1CCOCC1,1.47
2,C=CCOC(=O)[C@H]1[C@@H]2C(=O)O[C@@H](c3ccccc3)[C@@H](c3ccccc3)N2[C@@H](c2ccc(OCCOC(=O)[C@@H]3C[C@@H]4C(=O)N[C@@H](CC(C)C)C(=O)N4[C@@H]3c3ccc(O)cc3)cc2)[C@]12C(=O)Nc1ccc(I)cc12,0.637
3,COCCOC(=O)N1C(=O)[C@@]2(c3cc(C#CCC(C(=O)OC)C(=O)OC)ccc31)[C@H](C(=O)N1CCc3cc(OC)c(OC)cc3C1)[C@H]1C(=O)O[C@H](c3ccccc3)[C@H](c3ccccc3)N1[C@@H]2c1ccc(O)cc1,1.32
4,O=C1c2ccccc2[C@@]2(Cc3ccccc3N(Cc3ccccc3)C2=O)[C@H](c2ccc(CO)cc2)N1Cc1ccccc1,-0.953
5,CN(C)CCCC[C@@H]1NC(=O)[C@@H]2C[C@H](C(=O)NCCCCCCNC(=O)CS)[C@H](c3cccc(OCCO)c3)N2C1=O,0.77
6,CCCC[C@H]1OB(O)C[C@H]2C1=C(COC)C[C@H]1C(=O)C=CC(=O)[C@H]12,0.283
7,C=C(/C(=C/C[C@@H](OC(C)=O)c1ccccc1OCCO)c1cc(C(=O)OC)ccc1OC)C(C)C,0.212
8,C=C(CCCC)/C(=C/C[C@H](OC(C)=O)c1cccc(OCCO)c1)c1cc(C(=O)OC)ccc1OC,-0.552
9,CN(C)CCCC[C@@H]1NC(=O)[C@@H]2C[C@H](C(=O)NCc3ccc(F)cc3)[C@H](c3ccc(O)cc3)N2C1=O,0.704
10,C=CCNC(=O)[C@@H]1[C@H]2C(=O)O[C@H](c3ccccc3)[C@H](c3ccccc3)N2[C@H](c2ccccc2OCCO)[C@@]12C(=O)N(C(=O)OCCOC)c1ccc(C#CCCO)cc12,0.338
11,C=CCC(OC(C)=O)[C@@H]1[C@@H](N(Cc2cc3ccccc3o2)C(=O)c2ccc(-c3ccccc3)cc2)c2cc(OCCCO)ccc2N1C(=O)c1ccc2ccccc2n1 (stereo not given in full),0.179
12,COc1ccc(C#Cc2ccc3c(c2)[C@]2(C(=O)N3)[C@H](C(=O)Nc3nc4ccccc4s3)[C@H]3C(=O)O[C@H](c4ccccc4)[C@H](c4ccccc4)N3[C@@H]2c2ccc(OCCO)cc2)cc1,0.504
13,C=CCC(OC(C)=O)[C@@H]1[C@@H](N(Cc2cc3ccccc3o2)C(=O)Cc2ccc(OC)cc2)c2cc(OCCCO)ccc2N1C(=O)Cc1ccc(OC)cc1 (stereo not given in full),0.29
14,COCCOC(=O)N1C(=O)[C@@]2(c3cc(C#CC4(O)CCCCCC4)ccc31)[C@H](C(=O)NC[C@H](O)c1ccccc1)[C@H]1C(=O)O[C@H](c3ccccc3)[C@H](c3ccccc3)N1[C@@H]2c1ccc(O)cc1,0.415
15,Cc1c(NC(=O)/C(C#N)=C/c2ccc(Cl)cc2)c(=O)n(-c2ccccc2)n1C,0.34
16,CCCC=C(CCC)[C@@H](NS(=O)(=O)c1ccc(Cl)cc1)c1ccccc1,-0.721
17,CN(C)CCCNC(=O)[C@@]1(Cc2ccccc2I)c2ccccc2C(=O)N(Cc2ccccc2)[C@H]1c1ccc(CO)cc1,0.0857
18,CCOC(=O)C[C@H]1[C@H](OC(=O)c2ccc(-c3ccccc3)cc2)[C@@H](NC(=O)c2ccc3ccccc3c2)c2cc(OCCCO)ccc2N1C(=O)c1ccccc1,0.742
19,C=C(CCCC)C(=O)CC[C@H](OC(=O)c1cccnc1)c1ccc(CO)o1,0.835
20,COc1ccc(C#Cc2ccc3c(c2)[C@]2(C(=O)N3)[C@H](c3ccc(OCCO)cc3)N3[C@H](c4ccccc4)[C@H](c4ccccc4)OC(=O)[C@H]3[C@@H]2C(=O)O)cc1,0.546
21,COC(=O)[C@@]1(Cc2ccc(F)cc2)[C@H]2c3cc(C(=O)N(C)C)n(CCN4CCOCC4)c3C[C@H]2CN1C(=O)c1ccccc1,2.73
22,CCCC[C@@H]1C[C@H]1[C@@H](NC(=O)c1ccc(C(F)(F)F)cc1)c1ccc(C(=O)OC)cc1,3.21
23,COC(=O)[C@@]1(Cc2ccccc2)[C@@H]2[C@@H](CC(=O)[C@H]2CC(=O)C(=O)N(C)C)CN1C(=O)c1ccccc1,-0.115
24,COC(=O)[C@@]1(Cc2ccc(OC)cc2)[C@H]2c3cc(C(=O)N4CCCC4)n(CCc4ccc(OC)c(Br)c4)c3C[C@H]2CN1C(=O)c1ccccc1,0.373
25,O=C1NC(=O)C2C1C=CC(C(O)c1cccc(O)c1)N2Nc1ccc(Cl)cc1Cl (stereo not given),-0.309
26,C=C(COC)C(=O)CC[C@@H](OC(C)=O)c1ccc(OCCO)cc1,1.82

# Molecular target: Torsin-1A (Homo sapiens) (UniProt O14656)
# Test: small-molecule binders of mutant TOR1A in lysate, primary screen, cell lysate, small-molecule microarray, COS7 lysate, 635/667 nm fluorescence (AID 1150);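 note: score pools 667 nm emission and signal to noise measuring lysate protein binding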
# Details: COS7 hTOR1A mutant lysate, 635 nm fluorescence, higher = more signal
row,SMILES,composite z-score
1,CCCCN1CC=CC23O[C@@H]4C=CCOC(=O)[C@@H]4[C@H]2C(=O)N(CCO)[C@@H]3C1=O (stereo not given in full),-0.243
2,C=CC[C@@]12N=C(c3ccc(OCCCO)cc3)O[C@@H]1c1ccccc1N(Cc1ccccc1)C2=O,0.909
3,COCCOC(=O)N1C(=O)[C@@]2(c3cc(C#CCC(C(=O)OC)C(=O)OC)ccc31)[C@H](C(N)=O)[C@H]1C(=O)O[C@H](c3ccccc3)[C@H](c3ccccc3)N1[C@@H]2c1ccc(OCCO)cc1,0.643
4,CCOC(=O)C1=C(C(=O)OCC)N(S(=O)(=O)CC[Si](C)(C)C)[C@H](c2ccccc2)CC1,0.476
5,COC(=O)C1=CC(CCCO)=CC(c2ccc(CN3CCCC3)cc2)N(Cc2sc3ccccc3c2Cl)C=C1C(=O)OC (stereo not given),1.88
6,C=CCNC(=O)[C@@H]1[C@H]2C(=O)O[C@H](c3ccccc3)[C@H](c3ccccc3)N2[C@H](c2ccc(O)cc2)[C@@]12C(=O)Nc1ccc(C#CC3(O)CCCCCC3)cc12,0.781
7,NC(=O)NCC#Cc1ccc2c(c1)[C@]1(C(=O)N2)[C@H](C(=O)Nc2nc3ccccc3s2)[C@H]2C(=O)O[C@H](c3ccccc3)[C@H](c3ccccc3)N2[C@@H]1c1ccc(OCCO)cc1,-0.628
8,COCCOC(=O)N1C(=O)[C@@]2(c3cc(C#CC4(O)CCCCCC4)ccc31)[C@H](c1ccccc1OCCO)N1[C@H](c3ccccc3)[C@H](c3ccccc3)OC(=O)[C@H]1[C@@H]2C(=O)N1CCCCCCC1,1.02
9,COCCOC(=O)N1C(=O)[C@@]2(c3cc(C#CCCO)ccc31)[C@H](C(=O)N1CCc3cc(OC)c(OC)cc3C1)[C@H]1C(=O)O[C@H](c3ccccc3)[C@H](c3ccccc3)N1[C@@H]2c1ccccc1OCCO,0.904
10,[N-]=[N+]=NCc1ccccc1[C@H]1OC(c2ccc(OCCCO)cc2)=N[C@@]1(Cc1ccccc1)C(=O)N1CCOCC1,1.17
11,C=CCOC(=O)[C@H]1[C@@H]2C(=O)O[C@@H](c3ccccc3)[C@@H](c3ccccc3)N2[C@@H](c2ccc(OCCOC(=O)[C@@H]3C[C@@H]4C(=O)N[C@@H](CC(C)C)C(=O)N4[C@@H]3c3ccc(O)cc3)cc2)[C@]12C(=O)Nc1ccc(I)cc12,1.22
12,COCCOC(=O)N1C(=O)[C@@]2(c3cc(C#CCC(C(=O)OC)C(=O)OC)ccc31)[C@H](C(=O)N1CCc3cc(OC)c(OC)cc3C1)[C@H]1C(=O)O[C@H](c3ccccc3)[C@H](c3ccccc3)N1[C@@H]2c1ccc(O)cc1,0.864
13,O=C1c2ccccc2[C@@]2(Cc3ccccc3N(Cc3ccccc3)C2=O)[C@H](c2ccc(CO)cc2)N1Cc1ccccc1,-0.773
14,CN(C)CCCC[C@@H]1NC(=O)[C@@H]2C[C@H](C(=O)NCCCCCCNC(=O)CS)[C@H](c3cccc(OCCO)c3)N2C1=O,0.702
15,CCCC[C@H]1OB(O)C[C@H]2C1=C(COC)C[C@H]1C(=O)C=CC(=O)[C@H]12,-0.0615
16,C=C(/C(=C/C[C@@H](OC(C)=O)c1ccccc1OCCO)c1cc(C(=O)OC)ccc1OC)C(C)C,-0.461
17,C=C(CCCC)/C(=C/C[C@H](OC(C)=O)c1cccc(OCCO)c1)c1cc(C(=O)OC)ccc1OC,-0.426
18,CN(C)CCCC[C@@H]1NC(=O)[C@@H]2C[C@H](C(=O)NCc3ccc(F)cc3)[C@H](c3ccc(O)cc3)N2C1=O,0.249
19,C=CCNC(=O)[C@@H]1[C@H]2C(=O)O[C@H](c3ccccc3)[C@H](c3ccccc3)N2[C@H](c2ccccc2OCCO)[C@@]12C(=O)N(C(=O)OCCOC)c1ccc(C#CCCO)cc12,1.35
20,C=CCC(OC(C)=O)[C@@H]1[C@@H](N(Cc2cc3ccccc3o2)C(=O)c2ccc(-c3ccccc3)cc2)c2cc(OCCCO)ccc2N1C(=O)c1ccc2ccccc2n1 (stereo not given in full),0.165
21,COc1ccc(C#Cc2ccc3c(c2)[C@]2(C(=O)N3)[C@H](C(=O)Nc3nc4ccccc4s3)[C@H]3C(=O)O[C@H](c4ccccc4)[C@H](c4ccccc4)N3[C@@H]2c2ccc(OCCO)cc2)cc1,0.887
22,C=CCC(OC(C)=O)[C@@H]1[C@@H](N(Cc2cc3ccccc3o2)C(=O)Cc2ccc(OC)cc2)c2cc(OCCCO)ccc2N1C(=O)Cc1ccc(OC)cc1 (stereo not given in full),0.34
23,COCCOC(=O)N1C(=O)[C@@]2(c3cc(C#CC4(O)CCCCCC4)ccc31)[C@H](C(=O)NC[C@H](O)c1ccccc1)[C@H]1C(=O)O[C@H](c3ccccc3)[C@H](c3ccccc3)N1[C@@H]2c1ccc(O)cc1,0.174
24,Cc1c(NC(=O)/C(C#N)=C/c2ccc(Cl)cc2)c(=O)n(-c2ccccc2)n1C,0.407
25,CCCC=C(CCC)[C@@H](NS(=O)(=O)c1ccc(Cl)cc1)c1ccccc1,-0.292
26,CN(C)CCCNC(=O)[C@@]1(Cc2ccccc2I)c2ccccc2C(=O)N(Cc2ccccc2)[C@H]1c1ccc(CO)cc1,0.325
27,CCOC(=O)C[C@H]1[C@H](OC(=O)c2ccc(-c3ccccc3)cc2)[C@@H](NC(=O)c2ccc3ccccc3c2)c2cc(OCCCO)ccc2N1C(=O)c1ccccc1,0.988
28,C=C(CCCC)C(=O)CC[C@H](OC(=O)c1cccnc1)c1ccc(CO)o1,0.576
29,COc1ccc(C#Cc2ccc3c(c2)[C@]2(C(=O)N3)[C@H](c3ccc(OCCO)cc3)N3[C@H](c4ccccc4)[C@H](c4ccccc4)OC(=O)[C@H]3[C@@H]2C(=O)O)cc1,1.2

# Source: PubChem BioAssay
